Our source for the Potency values is PubChem BioAssay AID624296 (National Center for Advancing Translational Sciences (NCATS), 2012).

Values joined by “and” are separate entries in the source; they are usually repeats but may differ in a detail not shown here. Equal values may be shown once. About 9,900 (2.8%) of roughly 350,000 compounds were called active. Entries that show only a call come without a potency. About 15% were inconclusive and are not listed. The call rests on the fitted dose curve; in most records, active means well fitted activation curve with a large enough effect; inconclusive means small, poorly fitted or top-dose-only effect; inactive means no such curve, though single readings can be large or run the other way. The full list was thinned out, with actives kept by preference.
Potency means the concentration at half of the fitted maximal effect.

The nature of the assay: A quantitative high throughput screen for small molecules that induce DNA re-replication in MCF 10a normal breast cells. Further: nearly all actives have a fitted effect of over 50% in size. To be noted: MCF 10A DNA re-replication, Hoechst nuclear intensity, 48 h; series mostly up to 46.1 µM.
On to `NC(CSC1(c2ccccc2)c2ccccc2-c2ccccc21)C(=O)O` (stereo not given), for which the Potency entry was “inactive”. Next, `Cn1c(N)cc(=O)n(C)c1=S`: “inactive”; `Cc1ccc(C(=O)NNC(=O)c2ccc3c(c2)OCCO3)cc1`: “inactive”.

As to `CCCCCCc1cc2cc(-c3nnc(-c4ccccc4)o3)c(=O)oc2cc1O`, the Potency was 1.46 µM (active). As to `COc1ccc(OC)c(-c2csc(NC(=O)COC(=O)C3CC3)n2)c1`, the Potency result was “inactive”. Regarding `COc1ccc(CCNC(=O)COC(=O)C2CC2C)cc1` (stereo not given), the Potency entry is “inactive”. With `O=Cc1c(Nc2ccccc2Cl)nc2ccccn2c1=O`, the Potency entry is “inactive”.

For `O=C(CCNS(=O)(=O)c1ccccc1)NCCCc1ccccc1`, the Potency result is “inactive”.

Consider `CC(=O)N(O)CCCCCNC(=O)CCC(=O)N(O)CCCCCNC(=O)CCC(=O)N(O)CCCCCNC(=O)CCC(=O)O`, for which the Potency result was “inactive”.

`Cn1nccc1C(=O)NC1CCCc2c1cnn2-c1ccccc1F` (stereo not given): the Potency entry is “inactive”. The result for `CCOc1cc(N2CCOCC2)c(OCC)cc1NC(=O)COc1cccc2cccnc12` reads 15.8 µM (active); that for `Cc1cccc(NC(=O)c2nnn(-c3cccc(C(F)(F)F)c3)c2N)c1`, “inactive”; that for `C[C@H]1CN([C@@H](C)CO)C(=O)Cc2cc(NC(=O)Cc3ccccc3)ccc2O[C@H]1CN(C)S(=O)(=O)c1cccs1`, “inactive”. The result for `Cc1ccc(C(=O)Nc2ccccc2-c2ccccc2)cc1S(=O)(=O)Nc1ccccc1` reads “inactive”; that for `O=C(Nc1ccccc1)Oc1cccc2cccnc12`, 4.11 µM (active). As to `CCOc1ccccc1/C=N/Nc1nc2ccccc2o1`, the Potency entry is “inactive”.

For `COc1ccccc1-c1nn(Cc2ccccc2)cc1C(=O)N1CCN(c2ncccn2)CC1`, the Potency result is “inactive”. The result for `CCOC(=O)/C=c1\s/c(=C\c2ccc(C#N)cc2)c(=O)n1CC(=O)Nc1cccc(C)c1C` reads 2.91 µM (active); that for `O=Cc1c(N2CCN(c3cccc(Cl)c3)CC2)nc2ccccn2c1=O`, “inactive”; that for `COc1ccc(/C=C2/CCCc3ccccc3C2=O)cc1`, 1.64 µM (active). The result for `COc1cccc(NC(=O)CN(C)C(=O)/C=C/c2cn(-c3ccccc3)nc2-c2cccs2)c1` reads “inactive”. The result for `Cc1c(NC(=O)C(C)OC(=O)c2ccccc2O)c(=O)n(-c2ccccc2)n1C` (stereo not given) reads “inactive”; that for `Cc1ccccc1-c1ccc(Nc2ccc(C(=O)N3CCOCC3)cc2)nn1`, “inactive”; that for `Cc1cccc(CC2(O)C(=O)Nc3ccccc32)n1` (stereo not given), “inactive”.

Turning to `Cc1c(Cl)cnc(NC(=O)COC(=O)C2CCCC2)c1Cl`, the Potency result was “inactive”. The result for `CN(C(=O)Cn1nnc(-c2ccc(F)cc2)n1)C1CCS(=O)(=O)C1` (stereo not given) reads “inactive”; that for `CC(C)CCN1CCN=C1N(C)C`, “inactive”. The result for `COc1cc(/C=N/NC(=O)Cc2ccccc2)cc(OC)c1OC` reads “inactive”; that for `O=C(/C=C/c1ccco1)NC(=S)Nc1ccccc1Br`, 20.6 µM (active); that for `Cc1ccc(C(=O)N/C(=C\c2cn(C)c3ccccc23)C(=O)N2CCN(C)CC2)cc1`, “inactive”. Next, `O=C(COC(=O)CN1C(=O)C2CCCCC2C1=O)Nc1ccc(F)c(F)c1F` (stereo not given): “inactive”; `CC(C)(C)c1ccc(/C=C/C(=O)NC2CCS(=O)(=O)C2)cc1` (stereo not given): 0.92 µM (active). `O=S(=O)(c1ccc(SCc2ccc(Br)cc2)nc1)N1CCOCC1`: the Potency result was “inactive”. Next, `CCc1ccc2c(c1)C1(NN=C(c3ccccc3)S1)C(=O)N2` (stereo not given): 18.4 µM (active). Consider `O=C1CC[C@@H]2CC3(C[C@@H]4CCN1[C@H]24)Nc1cc([N+](=O)[O-])ccc1NC3=NC1CCCCC1` (stereo not given in full), for which the Potency result was “inactive”. On to `NS(=O)(=O)c1ccc(CNC(=S)NC(=O)c2ccco2)cc1`, for which the Potency entry was “inactive”. The result for `Cc1[nH][nH]c(=O)c1N=Nc1ccccc1` reads “inactive”; that for `O=C1C=CN2CCCC2CC1` (stereo not given), “inactive”; that for `O=C(CC(=O)c1cccnc1)c1ccccc1`, “inactive”.

For `O=C(CSc1n[nH]c(=O)n1-c1ccccc1)Nc1ccccc1C(F)(F)F`, the Potency result is “inactive”. Next, `O=C(NN=C1CCC(=NNC(=O)c2cccnc2)CC1)c1cccnc1`: 0.58 µM (active). `COc1ccc(CC(=O)N[C@@H]2c3cc(OC)c(OC)cc3C[C@H]2OCc2ccccc2)cc1`: the Potency result is “inactive”.

As to `O=C(NCCSCc1ccccc1)c1ccc(Cl)c(S(=O)(=O)N2CCOCC2)c1`, the Potency entry was “inactive”. For `CCOc1ccccc1C1C(C(=O)OC)=CN(C)C=C1C(=O)OC`, the Potency is 14.6 µM (active).

Take `CCC(=O)N1CCc2cc(S(=O)(=O)NC(C(=O)N3CCc4ccccc4C3)C(C)C)ccc21` (stereo not given): the Potency result was “inactive”.

Consider `FC(F)(F)c1ccc(-c2cccc3c2C2CC3CCN2Cc2ccccc2)cc1` (stereo not given), for which the Potency entry is “inactive”. Next, `O=C(Nc1cccc(Br)c1)c1ccc2snnc2c1`: “inactive”; `COC(=O)Nc1nc2ccc(Sc3ccccc3)cc2[nH]1`: 904 nM (active) and 1.16 µM (active); `CN(Cc1ccc(CNC[C@H]2O[C@@H](n3cnc4c(N)ncnc43)[C@H](O)[C@@H]2O)o1)S(C)(=O)=O`: “inactive”. For the molecule `CC1O[C@H](OC2C(COC3OC(CO)C(O)[C@H](O)C3O)OC(OC3CC[C@]4(C)C(CC[C@@]5(C)[C@@H]4C=C[C@]46OC[C@@]7(CCC(C)(C)C[C@H]74)C(O)C[C@@]56C)C3(C)C)C(O)C2O)C(O)C(O)C1O` (stereo not given in full), the Potency result is “inactive”. Next, `O=c1c(-c2ccccc2)coc2cc(O)ccc12`: “inactive”; `COC(=O)C1=C(C)N(Cc2ccccc2)C(=NCCCOC(C)C)N[C@H]1c1ccccc1`: “inactive”; `CCOc1ccc(NC(=O)CN(C)C(=O)c2cccc(S(=O)(=O)N3CCCC3)c2)cc1OCC`: “inactive”. The result for `CC[C@]12c3[nH]c4ccc(OC)cc4c3CCN1C(=O)C(CC(=O)NCc1ccco1)C[C@@H]2C(=O)N1CCN(C(=O)C2CC2)CC1` (stereo not given in full) reads “inactive”; that for `CN(c1cccc(NC(=O)Nc2ccc(Cl)cc2)c1)S(C)(=O)=O`, 13 µM (active); that for `Cc1ccc(S(=O)(=O)NCC(=O)NNC(=O)c2ccc(Br)cc2)cc1C`, “inactive”. Consider `Cn1c(SCC(=O)Nc2nccs2)nnc1-c1cccnc1`, for which the Potency entry was “inactive”. The result for `Cc1ccc(OCCNC(=O)CN2C(=O)NC3(CCCC3)C2=O)cc1` reads “inactive”; that for `Cc1ccc(-n2c(SCC(=O)NCCC3=CCCCC3)nc3n[nH]c(C)c3c2=N)cc1Cl`, 16.4 µM (active); that for `CC[C@]12c3[nH]c4cc(CCC(=O)N(C)C)ccc4c3CCN1C(=O)[C@@H](CC(=O)NCCCn1ccnc1)C[C@@H]2C(=O)N1CCN(C(=O)C2CC2)CC1`, “inactive”. As to `O=C(CCNC(=O)c1ccccc1)Nc1nc2ccccc2s1`, the Potency entry is “inactive”.

Regarding `COc1cc(NC(=O)c2[nH]cnc2C(N)=O)cc(C(=O)Nc2cccc(C(F)(F)F)c2)c1`, the Potency is 7.31 µM (active). The result for `CCOc1cc(-c2cc(-c3ccc(OC)cc3)nc(N)c2C#N)ccc1O` reads “inactive”. The result for `COC(OC)c1ccnc(SCc2ccccc2Cl)n1` reads “inactive”; that for `CCCCN1CC(CO)Oc2cccc(F)c2S1(=O)=O` (stereo not given), “inactive”. Next, `COc1cc(/C=C2/C(=O)NN(c3cccc(Cl)c3)C2=O)cc(Br)c1O`: “inactive”; `CCOC(=O)C(=Cc1ccccc1OC)C(=O)OCC`: 14.6 µM (active); `O=C(O)c1ccc(N/N=C/c2cn(-c3ccccc3)nc2-c2cccs2)cc1`: 23.1 µM (active).

With `O=C(Cc1cccc2ccccc12)NCCC1=CCCCC1`, the Potency result was “inactive”. Take `O=C(Nc1cc(C(F)(F)F)ccc1Cl)C(=O)N1CCCCC1`: the Potency result is “inactive”. The result for `CCCN(C(=O)CSc1nnc(N)s1)c1c(N)n(Cc2ccccc2)c(=O)[nH]c1=O` reads “inactive”; that for `O=C(N/N=C/c1cc2c(cc1Br)OCO2)C1COc2ccccc2O1` (stereo not given), “inactive”. `CCN(c1ccccc1)S(=O)(=O)c1ccc(OCC(=O)N2CCCC2)cc1`: the Potency entry is “inactive”. The result for `CCOC(=O)C(=CNc1cccc(C)n1)C(=O)OCC` reads “inactive”.

On to `Cc1onc(-c2ccccc2Cl)c1C(=O)OCC(=O)c1ccccc1`, for which the Potency was 16.4 µM (active).

For the molecule `Cc1cccc(-n2ncc(C#N)c2-n2cccc2)c1`, the Potency result was “inactive”. Take `CN(C)C(=O)CCc1ccc2c3c([nH]c2c1)[C@]1(C)[C@@H](C(=O)N2CCOCC2)C[C@H](CC(=O)NCCc2ccccn2)C(=O)N1CC3`: the Potency result was “inactive”. The result for `O=C(O[C@H]1[C@H](Cc2ccccc2)NS(=O)(=O)[C@H]2C[C@@H]3C=C[C@]12O3)c1ccc([N+](=O)[O-])cc1` reads “inactive”. The result for `CSc1nnc(NC(=O)c2nc(S(=O)(=O)Cc3ccc(C)cc3)ncc2Cl)s1` reads 1.16 µM (active). The result for `CCOC(=O)C1(Cc2cccc(OC)c2)CCN(C(C)CC(C)(C)O)CC1` (stereo not given) reads “inactive”; that for `CC(C)(C)c1ccc(/C=C/C(=O)Nc2ncccn2)cc1`, “inactive”; that for `O=C(Nc1ccc(C(F)(F)F)cc1)c1cccc(-n2cnnn2)c1`, “inactive”. For `CN1C(=O)c2ccc(C(=O)Nc3ccc(Br)cn3)cc2C1=O`, the Potency result was “inactive”. For the molecule `CN(C(=O)CSc1cccc[n+]1[O-])C1CCCCC1`, the Potency entry was “inactive”. The result for `Cc1cc(C)n(CC(O)CN(c2ccccc2)S(=O)(=O)c2ccc3ccccc3c2)n1` (stereo not given) reads “inactive”; that for `CC(C)CN(Cc1c(O)ccc2c(=O)c(-c3ccccc3)coc12)CC(C)C`, “inactive”. `O=C(Nc1cccnc1)c1ccc(Cl)c([N+](=O)[O-])c1`: the Potency is 20.6 µM (active). The result for `CN(C)C(=O)N=NC(=O)N(C)C` reads “inactive”. The result for `Cc1ccc(S(=O)(=O)n2oc(=O)c(C3CCCCC3)c2N)cc1` reads “inactive”; that for `CC(C)n1ncc2c(C(=O)Nc3ccc(CC#N)cc3)cc(C3CC3)nc21`, “inactive”.

As for `N#CCCN(C(=O)COC(=O)c1ccc2c(c1)OCCO2)c1ccccc1`, the Potency entry is “inactive”.

For `Cc1ccc(-c2nn(-c3ccccc3)cc2C(=O)Nc2cccc(S(=O)(=O)N3CCOCC3)c2)cc1`, the Potency result was “inactive”. Next, `Cc1c(C(=O)N2CCCc3ccccc32)oc2ccccc12`: “inactive”. `COc1cc(-c2c(-c3ccc4c(c3)OCO4)noc2C)ccc1F`: the Potency is 20.6 µM (active). Next, `COc1cc2c(cc1OC)C(c1ccc(C)o1)CC(=O)N2` (stereo not given): “inactive”; `O=C(O)c1ccc([N+](=O)[O-])cc1Sc1ccsc1`: “inactive”. Regarding `Cc1cc(NC(=O)c2cc3ccccc3o2)no1`, the Potency result was “inactive”. For the molecule `CC1CCN(C(=O)c2ccc(S(=O)(=O)Cc3cc(F)ccc3F)c([N+](=O)[O-])c2)CC1`, the Potency is 18.4 µM (active).

On to `O=C(Cc1csc(Nc2nc(=S)[nH]c3ccccc23)n1)NCCCN1CCN(c2cccc(Cl)c2)CC1`, for which the Potency was 14.6 µM (active).

On to `Cc1ccc(O)c(NC(=O)COc2cc(C)ccc2C)c1`, for which the Potency entry is “inactive”.
